From PubChem BioAssay AID624311 (Broad Institute, 2012) come the findings set out here.

The source made the active and inactive calls.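 How the source made its calls: active means fluorescence dropping 30% or more below neutral controls, activity change at or below -30%; inactive means the rest.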

The experiment concerns the target Protein disulfide-isomerase (Homo sapiens) (UniProt P07237). Put plainly: PDI inhibitors, fluorescent insulin aggregation, confirmation, orthogonal assay for PDI inhibitor project, biochemical, fluorescence, dry powder samples (AID 624311).

Protein disulfide-isomerase (Homo sapiens), sequence (P07237 whole entry, looked up): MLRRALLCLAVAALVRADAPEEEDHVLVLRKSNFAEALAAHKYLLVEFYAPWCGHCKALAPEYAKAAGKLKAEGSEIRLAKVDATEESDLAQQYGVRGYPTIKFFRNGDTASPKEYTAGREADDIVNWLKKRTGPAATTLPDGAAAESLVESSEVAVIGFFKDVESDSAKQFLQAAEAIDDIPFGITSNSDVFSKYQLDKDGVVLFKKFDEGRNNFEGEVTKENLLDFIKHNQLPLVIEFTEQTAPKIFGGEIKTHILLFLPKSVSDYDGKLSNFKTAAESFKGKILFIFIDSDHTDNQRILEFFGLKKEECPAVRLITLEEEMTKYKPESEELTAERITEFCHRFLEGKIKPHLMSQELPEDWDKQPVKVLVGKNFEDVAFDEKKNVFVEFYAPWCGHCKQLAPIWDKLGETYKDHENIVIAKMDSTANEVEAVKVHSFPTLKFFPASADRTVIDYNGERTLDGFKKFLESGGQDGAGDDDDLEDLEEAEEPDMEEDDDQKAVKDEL

In the case of `C[C@H]1CN([C@@H](C)CO)C(=O)c2cccc(NS(C)(=O)=O)c2O[C@H]1CN(C)Cc1ccc(Oc2ccccc2)cc1`, the compound was called inactive.
